Unmarked numbers belong to inactive results. Results filed as inconclusive are left out. Entries that show only a call come without a potency. Active and inactive are the calls of the source. Unless noted, the call rests on the fitted dose curve; in most records, active means well fitted curve in either direction with a large enough effect (not every such curve was filed as active); inconclusive means small, poorly fitted or top-dose-only effect, or another doubt; inactive means flat fitted curve, though single readings scatter.
Tests used:
[1] = AP1 Signaling Pathway (AID 357); conditions: ME-180 AP-1-bla reporter, EGF-induced, beta-lactamase ratio, 5 h; at 7.69 µM (top of the series) unless noted;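 further: ME-180 reporter cells stimulated with EGF at its EC50 level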
Outline: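 Beta-lactamase reporter under AP-1 response element, ME-180 background. Stimulus: EC50 EGF. Compound exposure 5 h, 37 °C. Detection: CCF4, 2.5 h RT, 460/530 nm. Values: AC50 from titration.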

[2] = target: Cytochrome P450 1A2 (Homo sapiens) (UniProt P05177); experiment: p450-cyp1a2 (AID 410; calls by dose curve)
Chain of Cytochrome P450 1A2 (Homo sapiens) (P05177 whole entry, looked up): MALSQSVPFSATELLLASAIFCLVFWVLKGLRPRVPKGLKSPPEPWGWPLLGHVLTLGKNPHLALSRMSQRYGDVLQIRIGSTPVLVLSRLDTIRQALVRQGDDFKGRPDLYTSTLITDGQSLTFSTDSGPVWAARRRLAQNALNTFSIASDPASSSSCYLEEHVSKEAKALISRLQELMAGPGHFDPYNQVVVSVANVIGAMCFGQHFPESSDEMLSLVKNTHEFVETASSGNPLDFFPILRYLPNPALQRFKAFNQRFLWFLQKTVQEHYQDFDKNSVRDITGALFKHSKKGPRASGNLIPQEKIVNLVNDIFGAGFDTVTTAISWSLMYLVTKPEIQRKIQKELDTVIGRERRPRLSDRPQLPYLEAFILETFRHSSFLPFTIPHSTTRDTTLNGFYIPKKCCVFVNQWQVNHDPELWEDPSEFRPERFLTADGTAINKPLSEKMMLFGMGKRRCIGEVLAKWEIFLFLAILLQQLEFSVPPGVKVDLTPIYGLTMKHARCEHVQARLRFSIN
Outline: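 Inhibition was calculated relative to 57 uM furafylline (full inhibition). The reaction used human CYP1A2 at 20nM with Luciferin-ME at its Km, 100uM, driven by an NADPH-regenerating system for 60 min at room temperature.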

[3] = NFAT Signaling Pathway (AID 444); conditions: Jurkat NFAT-bla M1, carbachol, beta-lactamase ratio, 5 h; at 7.69 µM (top of the series) unless noted;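 further: carbachol stimulus at about its EC50 of 1 µM final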
Outline: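 Read-out: CCF4 FRET ratio (460 nm/530 nm) after 1 h RT dye loading, used for %activity and AC50 from titration series. Cells: Jurkat NFAT-β-lactamase/M1 line, treated with compound plus 1 uM carbachol for 5 h, 37 °C.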

[4] = Stat Signaling Pathway (AID 446); conditions: ME-180 SIE beta-lactamase reporter, IL-6 stimulated, 5 h; at 7.69 µM (top of the series) unless noted;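 further: ME-180 cervical cancer cells given 40 pM IL-6 alongside compound; SIE-controlled beta-lactamase reporter measured as 460/530 nm FRET emission ratio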
Outline: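 Screening format detects activators and inhibitors alike: ME-180 SIE-bla cells stimulated at 40 pM IL-6 for 5 hrs with compound, then dual-emission beta-lactamase read at 405 nm excitation.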

[5] = target: Glucocorticoid receptor (Homo sapiens) (UniProt P04150); experiment: GR-GFP Redistribution (AID 450;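 active means compounds whose dose series gives a full or clear partial fitted curve of increased nuclear translocation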; further: potency means the concentration at half of the fitted maximal effect); conditions: U2OS GR-GFP nuclear translocation, laser cytometry, 2 h
Chain of Glucocorticoid receptor (Homo sapiens) (P04150 whole entry, looked up, the tested form may be a part): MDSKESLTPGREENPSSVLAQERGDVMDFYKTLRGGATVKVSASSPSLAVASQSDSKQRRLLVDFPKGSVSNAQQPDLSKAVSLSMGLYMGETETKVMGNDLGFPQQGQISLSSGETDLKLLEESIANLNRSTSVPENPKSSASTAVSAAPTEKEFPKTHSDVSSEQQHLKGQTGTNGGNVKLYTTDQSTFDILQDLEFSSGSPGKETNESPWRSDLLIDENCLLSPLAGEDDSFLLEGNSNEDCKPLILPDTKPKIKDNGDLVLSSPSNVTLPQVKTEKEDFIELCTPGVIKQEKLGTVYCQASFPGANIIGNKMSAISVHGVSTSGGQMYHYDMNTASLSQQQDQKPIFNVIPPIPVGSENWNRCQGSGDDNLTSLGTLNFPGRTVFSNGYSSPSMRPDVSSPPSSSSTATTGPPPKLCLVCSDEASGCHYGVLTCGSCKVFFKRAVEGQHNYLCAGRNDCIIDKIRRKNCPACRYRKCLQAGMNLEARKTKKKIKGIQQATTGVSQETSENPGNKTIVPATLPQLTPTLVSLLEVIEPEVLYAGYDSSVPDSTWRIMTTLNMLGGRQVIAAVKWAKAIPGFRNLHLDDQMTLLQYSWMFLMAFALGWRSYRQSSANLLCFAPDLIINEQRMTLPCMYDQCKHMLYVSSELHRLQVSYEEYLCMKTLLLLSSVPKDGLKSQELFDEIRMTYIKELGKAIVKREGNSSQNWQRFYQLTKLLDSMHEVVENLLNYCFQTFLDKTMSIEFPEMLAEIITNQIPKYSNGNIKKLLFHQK

[6] = target: Glucocorticoid receptor (Homo sapiens) (UniProt P04150); experiment: GR-EFC Redistribution (AID 451; calls by dose curve; further: potency means the concentration at half of the fitted maximal effect); conditions: CHO-K1 GR-EFC translocation, beta-gal luminescence, 2 h
Outline: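 Translocation of GR-ED fusion to nuclear EA restores b-gal, read by luminescence after 1 h room-temperature detection. Engineered CHO-K1 biosensor cells, 1,000/well, exposed 2 h at 37 C to titrations up to 46 uM final.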

[7] = target: Mitogen-activated protein kinase 10 (Mus musculus) (UniProt Q61831); experiment: JNK3 AlphaScreen Assay (AID 530);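 further: kinase came from lysate of stimulated human HepG2 cells; signal reports phosphorylation of biotinylated GST-cJun 1-79 at Ser73 with 10 µM ATP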
Outline: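 Room-temperature AlphaScreen kinase assay; pre-activated HepG2 lysate as JNK3 source, biotin-GST-cJun(1-79) substrate, 10 uM ATP, compound 15 min preincubation.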

[8] = target: 3',5'-cyclic-AMP phosphodiesterase 4B (Homo sapiens) (UniProt Q07343); experiment: qHTS Assay for Inhibitors of PDE-IV (AID 607; active means well fitted activation curve with a large enough effect in the main read-out, with a control signal flat, not every such curve was filed as active)
Chain of 3',5'-cyclic-AMP phosphodiesterase 4B (Homo sapiens) (Q07343 whole entry, looked up): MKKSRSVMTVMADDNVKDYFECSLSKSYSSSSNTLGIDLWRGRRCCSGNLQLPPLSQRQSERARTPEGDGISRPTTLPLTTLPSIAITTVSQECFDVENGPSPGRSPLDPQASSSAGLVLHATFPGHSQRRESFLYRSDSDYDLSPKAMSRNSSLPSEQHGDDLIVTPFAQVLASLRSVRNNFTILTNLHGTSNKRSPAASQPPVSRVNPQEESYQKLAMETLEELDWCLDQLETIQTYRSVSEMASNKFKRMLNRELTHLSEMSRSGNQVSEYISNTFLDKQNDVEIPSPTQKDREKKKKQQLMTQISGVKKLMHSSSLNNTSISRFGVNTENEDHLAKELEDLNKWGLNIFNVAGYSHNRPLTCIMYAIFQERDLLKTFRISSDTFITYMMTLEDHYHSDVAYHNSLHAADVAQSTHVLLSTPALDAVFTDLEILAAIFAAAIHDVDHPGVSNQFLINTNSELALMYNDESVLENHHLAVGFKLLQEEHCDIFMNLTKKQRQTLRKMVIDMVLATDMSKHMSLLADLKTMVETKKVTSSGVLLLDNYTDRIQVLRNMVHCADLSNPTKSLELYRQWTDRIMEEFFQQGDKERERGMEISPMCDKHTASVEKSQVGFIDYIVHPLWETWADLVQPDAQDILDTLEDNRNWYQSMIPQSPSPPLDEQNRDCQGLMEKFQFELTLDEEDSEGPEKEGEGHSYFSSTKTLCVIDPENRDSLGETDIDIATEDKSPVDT
Outline: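 The readout is membrane depolarisation from a cAMP-sensing CNG channel, detected with a potential dye at ex 535/em 590. Cells were HEK293-derived (endogenous PDE-IV) at 1000 cells/well, titrated up to 22.9 uM final.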

[9] = target: Guanine nucleotide-binding protein G(i) subunit alpha-1 (Homo sapiens) (UniProt P63096); experiment: qHTS Assay for Inhibitors of RGS12 GoLoco Motif Activity (Green Fluorophore) (AID 879; active means well fitted curve in the direction sought with a large enough effect; an effect the other way counts as inactive or inconclusive;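 further: negative values mean loss of peptide binding seen as reduced polarization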)
Chain of Guanine nucleotide-binding protein G(i) subunit alpha-1 (Homo sapiens) (P63096 whole entry, looked up): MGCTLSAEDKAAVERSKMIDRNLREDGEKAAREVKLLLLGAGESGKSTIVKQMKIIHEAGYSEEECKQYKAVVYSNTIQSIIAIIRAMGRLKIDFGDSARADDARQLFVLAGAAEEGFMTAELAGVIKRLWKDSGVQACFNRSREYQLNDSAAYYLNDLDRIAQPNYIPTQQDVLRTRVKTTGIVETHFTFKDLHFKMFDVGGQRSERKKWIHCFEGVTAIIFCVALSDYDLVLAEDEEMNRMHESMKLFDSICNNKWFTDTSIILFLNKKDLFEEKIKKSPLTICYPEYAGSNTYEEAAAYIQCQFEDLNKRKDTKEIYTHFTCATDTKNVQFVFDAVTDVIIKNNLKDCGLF
Outline: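 Fluorescence polarization assay: 50 nM Gαi1 with 10 nM FITC-labeled RGS12 GoLoco peptide in 10 mM Tris pH 7.5, 150 mM NaCl, 0.1 mM GDP, 0.05% NP40, 10 min at room temperature with compound.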

[10] = qHTS Assay for Identification of Small Molecule Agonists for Thrombopoietin (TPO) Signaling Pathway (AID 917; active means well fitted curve in the direction sought with a large enough effect; an effect the other way counts as inactive or inconclusive)
Outline: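 We measured Glycoprotein IIb promoter–luciferase output in IL-3-starved Ba/F3 murine cells expressing the human TPO receptor after 24 hrs at 37 C with compounds and 26 pM TPO.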

[11] = target: Muscarinic acetylcholine receptor M1 (Rattus norvegicus) (UniProt P08482); experiment: qHTS Assay for Antagonists of Acetylcholine Muscarinic M1 Receptor: Kinetic Measurement of Intracellular Calcium Response (AID 943; active means well fitted curve in the direction sought with a large enough effect; an effect the other way counts as inactive or inconclusive;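 further: Fluo-4 calcium signal as peak divided by basal fluorescence over 4 min; nearly all actives have a fitted effect of over 75% in size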)
Chain of Muscarinic acetylcholine receptor M1 (Rattus norvegicus) (P08482 whole entry, looked up): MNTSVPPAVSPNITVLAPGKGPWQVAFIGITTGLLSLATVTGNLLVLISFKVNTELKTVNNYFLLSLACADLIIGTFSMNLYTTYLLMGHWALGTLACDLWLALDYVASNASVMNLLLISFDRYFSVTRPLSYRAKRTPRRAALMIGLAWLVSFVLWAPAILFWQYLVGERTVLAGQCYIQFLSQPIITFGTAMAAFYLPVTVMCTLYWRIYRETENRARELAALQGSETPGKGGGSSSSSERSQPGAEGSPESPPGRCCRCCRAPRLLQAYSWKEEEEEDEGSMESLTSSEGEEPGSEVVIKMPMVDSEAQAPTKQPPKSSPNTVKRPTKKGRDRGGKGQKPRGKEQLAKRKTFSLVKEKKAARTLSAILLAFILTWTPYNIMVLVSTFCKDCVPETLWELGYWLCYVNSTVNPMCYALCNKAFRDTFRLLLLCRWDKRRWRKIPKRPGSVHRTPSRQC
Outline: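 Intracellular calcium flux, recorded with Fluo-4 in a kinetic plate reader, served as signal; the response to carbachol at EC80 (100 nM final) was taken as maximal over minimal fluorescence after a 10 min compound pre-incubation in rat M1-CHO cells.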

[12] = target: Muscarinic acetylcholine receptor M1 (Rattus norvegicus) (UniProt P08482); experiment: qHTS Assay for Antagonists of Acetylcholine Muscarinic M1 Receptor: Measurement of IP-One Response (AID 944; active means well fitted curve in the direction sought with a large enough effect; an effect the other way counts as inactive or inconclusive; further: nearly all actives have a fitted effect of over 75% in size)
Outline: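 Steps: plate transfected CHO-M1 cells overnight; add test compound, 10 min; add carbachol (200 nM, EC80) in stimulation buffer with LiCl; incubate 30 min; add labelled IP1 tracer and anti-IP1 antibody in lysis buffer; read HTRF after 10 min.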

[13] = target: Pyruvate kinase (Leishmania mexicana) (UniProt Q27686); experiment: qHTS Validation Assay for Inhibitors of Leishmania Mexicana Pyruvate Kinase (AID 945; active means well fitted curve in the direction sought with a large enough effect; an effect the other way counts as inactive or inconclusive)
Chain of Pyruvate kinase (Leishmania mexicana) (Q27686 2-499 E452W): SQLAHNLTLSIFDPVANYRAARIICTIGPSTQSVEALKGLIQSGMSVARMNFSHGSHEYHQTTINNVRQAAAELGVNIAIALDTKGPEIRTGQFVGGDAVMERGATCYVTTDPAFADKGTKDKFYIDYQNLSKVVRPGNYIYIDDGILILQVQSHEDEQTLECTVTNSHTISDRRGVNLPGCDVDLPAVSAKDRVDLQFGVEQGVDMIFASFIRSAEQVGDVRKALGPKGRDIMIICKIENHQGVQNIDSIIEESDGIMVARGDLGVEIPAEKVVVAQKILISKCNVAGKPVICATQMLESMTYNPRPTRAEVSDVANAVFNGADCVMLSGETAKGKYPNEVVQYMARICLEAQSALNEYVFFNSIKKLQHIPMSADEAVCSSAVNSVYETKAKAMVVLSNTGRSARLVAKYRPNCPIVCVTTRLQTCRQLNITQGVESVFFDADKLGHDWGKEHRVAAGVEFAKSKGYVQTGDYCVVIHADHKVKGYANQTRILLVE
Outline: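 Substrate mix (0.5 mM PEP, 0.1 mM ADP, 7 mM MgCl2, 50 mM KCl, pH 7.2 imidazole) received compound by pin tool, then 0.2 nM LmPYK E451W. After 1 h at room temperature, PKLight was added and luminescence measured.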

[14] = target: Pyruvate kinase PKM (Homo sapiens) (UniProt P14618); experiment: qHTS Assay for Activators of Human Muscle Pyruvate Kinase (AID 954; active means well fitted curve in the direction sought with a large enough effect, not every such curve was filed as active)
Chain of Pyruvate kinase PKM (Homo sapiens) (P14618 whole entry, looked up): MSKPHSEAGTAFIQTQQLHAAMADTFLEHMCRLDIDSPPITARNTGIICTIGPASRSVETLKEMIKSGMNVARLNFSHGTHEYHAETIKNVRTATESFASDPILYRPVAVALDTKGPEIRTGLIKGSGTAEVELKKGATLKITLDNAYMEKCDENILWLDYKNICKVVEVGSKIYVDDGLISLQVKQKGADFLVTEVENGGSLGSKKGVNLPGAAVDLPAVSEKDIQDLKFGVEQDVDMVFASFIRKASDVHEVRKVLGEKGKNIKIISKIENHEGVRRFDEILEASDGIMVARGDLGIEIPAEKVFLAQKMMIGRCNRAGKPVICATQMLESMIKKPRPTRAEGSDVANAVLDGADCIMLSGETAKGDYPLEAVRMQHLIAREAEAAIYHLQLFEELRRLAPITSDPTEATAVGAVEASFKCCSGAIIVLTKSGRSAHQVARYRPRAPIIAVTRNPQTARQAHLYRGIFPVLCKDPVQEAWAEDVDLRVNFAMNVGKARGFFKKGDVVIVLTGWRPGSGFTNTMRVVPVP
Outline: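 Reaction: 0.1 nM purified PKM2 with 0.5 mM phosphoenolpyruvate and 0.1 mM ADP, room temperature, 1 h. Readout: luciferase-based ATP luminescence after stop reagent. Activators judged against a 0.3 nM enzyme column.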

[15] = target: Alpha-galactosidase A (Homo sapiens) (UniProt P06280); experiment: Counterscreen for Glucocerebrosidase Inhibitors: qHTS Assay for Human alpha-Galactosidase at pH 4.5 (AID 992; active means well fitted curve in the direction sought with a large enough effect; an effect the other way counts as inactive or inconclusive)
Chain of Alpha-galactosidase A (Homo sapiens) (P06280 whole entry, looked up): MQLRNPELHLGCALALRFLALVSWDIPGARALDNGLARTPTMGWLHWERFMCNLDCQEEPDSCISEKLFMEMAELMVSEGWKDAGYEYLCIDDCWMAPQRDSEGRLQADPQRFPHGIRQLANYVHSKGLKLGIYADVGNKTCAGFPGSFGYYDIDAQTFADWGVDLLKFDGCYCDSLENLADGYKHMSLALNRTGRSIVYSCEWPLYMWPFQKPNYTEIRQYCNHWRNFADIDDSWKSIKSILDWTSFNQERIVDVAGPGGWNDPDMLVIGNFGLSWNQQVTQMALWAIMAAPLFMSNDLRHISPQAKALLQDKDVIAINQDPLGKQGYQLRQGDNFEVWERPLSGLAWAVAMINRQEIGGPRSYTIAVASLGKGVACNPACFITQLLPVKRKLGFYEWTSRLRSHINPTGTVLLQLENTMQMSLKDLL
Outline: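 Concentration-response curves (0.7 nM to 77 uM final) were modeled with the Hill equation to give AC50. Reactions: 2 nM enzyme, 80 uM fluorogenic alpha-galactoside, pH 4.5 citric acid buffer, 20 min, room temperature.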

[16] = target: alpha-glucosidase (Oryza sativa, rice) (UniProt Q653V4); experiment: Counterscreen for Glucocerebrosidase Inhibitors: qHTS Assay for Rice alpha-Glucosidase at pH 5.0 (AID 997; active means well fitted curve in the direction sought with a large enough effect; an effect the other way counts as inactive or inconclusive)
Outline: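 Rice alpha-glucosidase (4 nM final) with 400 uM 4-methylumbelliferyl-alpha-D-glucopyranoside in citrate buffer pH 5.0, 20 min at room temperature, stopped at pH 10; fluorescence 365/440 nm, compounds 0.7 nM–77 uM, AC50 from Hill fits.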

[17] = qHTS Assay for Identification of Small Molecule Antagonists for NFkB Signaling Pathway (AID 895; active means well fitted inhibition curve with a large enough effect in the signal ratio, with a control signal flat, not every such curve was filed as active; the % refers to the signal ratio)
Outline: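 Beta-lactamase reporter read-out (460 and 530 nm emission ratio, 405 nm excitation, 2 hrs substrate loading RT) after 5 hr stimulation with 10 pM TNF alpha in compound-treated NFkB-bla ME-180 cells in low-serum medium.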

[18] = target: Cytochrome P450 2D6 (Homo sapiens) (UniProt P10635); experiment: qHTS Assay for Inhibitors and Substrates of Cytochrome P450 2D6 (AID 891; active means well fitted curve in the direction sought with a large enough effect; an effect the other way counts as inactive or inconclusive; further: nearly all actives have a fitted effect of over 60% in size; further: potency means the concentration at half of the fitted maximal effect;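 on activity change, negative = inhibition: luciferin methyl ether substrate demethylated by CYP2D6 with NADPH regeneration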)
Chain of Cytochrome P450 2D6 (Homo sapiens) (P10635 whole entry, looked up): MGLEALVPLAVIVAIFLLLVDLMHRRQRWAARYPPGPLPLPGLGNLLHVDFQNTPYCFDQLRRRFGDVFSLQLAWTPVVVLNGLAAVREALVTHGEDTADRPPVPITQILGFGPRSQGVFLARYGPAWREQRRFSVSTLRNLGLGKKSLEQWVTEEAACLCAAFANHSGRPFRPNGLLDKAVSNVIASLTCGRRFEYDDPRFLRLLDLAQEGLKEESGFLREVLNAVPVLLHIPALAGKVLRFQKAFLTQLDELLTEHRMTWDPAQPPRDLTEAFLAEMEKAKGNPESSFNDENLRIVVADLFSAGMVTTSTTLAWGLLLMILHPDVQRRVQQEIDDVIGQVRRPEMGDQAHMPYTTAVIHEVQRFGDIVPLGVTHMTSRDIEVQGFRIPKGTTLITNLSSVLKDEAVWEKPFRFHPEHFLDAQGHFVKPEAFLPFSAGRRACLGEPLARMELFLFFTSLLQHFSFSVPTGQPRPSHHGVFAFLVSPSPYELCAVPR
Outline: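 Human CYP2D6 (5 nM) with 30 uM Luciferin-ME EGE (at Km) in 100 mM KPO4, compound preincubated 10 min, then NADPH regeneration system for 60 min at room temperature. Luciferin read by luminescence; normalized to 1.43 uM quinidine.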

[19] = target: Cytochrome P450 2C19 (Homo sapiens) (UniProt P33261); experiment: qHTS Assay for Inhibitors and Substrates of Cytochrome P450 2C19 (AID 899; active means well fitted curve in the direction sought with a large enough effect; an effect the other way counts as inactive or inconclusive; further: nearly all actives have a fitted effect of over 60% in size)
Outline: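 5nM enzyme + 10uM Luciferin-H EGE (=KM), 50mM KPO4; cpd pin-transferred, 10 min 37C; NADPH regen, 60 min 37C; stopped w/ luciferin detection reagent, 20 min; luminescence. Normalized to 57uM ketoconazole (AC100).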

| Structure (SMILES) | activity change, negative = inhibition [1] | Potency [2] | activity change, negative = inhibition [3] | activity, negative = inhibition [4] | Potency [5] | Potency [6] [µM] | Potency [7] | Potency [8] | outcome [9] | outcome [10] | Potency [11] | Potency [12] | outcome [13] | outcome [14] | outcome [15] | Potency [16] | Potency [17] | Potency [18] | Potency [19] | activity change, negative = inhibition [2] |
| --- | --- | --- | --- | --- | --- | --- | --- | --- | --- | --- | --- | --- | --- | --- | --- | --- | --- | --- | --- | --- |
| Nc1nc2c(nc(Br)n2[C@@H]2O[C@H]3COP(=O)(O)O[C@@H]3[C@H]2O)c(=O)[nH]1 | 8.86% [at 38 µM] | inactive | -0.742% [at 38 µM] | -10.7% [at 38 µM] | 12.1 µM (active) | > 46 | inactive | inactive | inactive | inactive | inactive | inactive | inactive | inactive | inactive | inactive |  |  |  |  |
| Nc1nc(N)c2nc(CNc3ccc(C(=O)N[C@H](CCC(=O)O)C(=O)O)cc3)cnc2n1 | 1.47% [at 38 µM] | inactive | 13.5% [at 38 µM] | -0.643% [at 38 µM] | > 46 µM | > 46 | inactive | inactive | inactive | inactive |  |  | inactive | inactive | inactive | inactive |  |  |  |  |
| NC(=O)C1=CN([C@@H]2O[C@@H](COP(=O)(O)OP(=O)(O)OC[C@@H]3O[C@H](n4cnc5c(N)ncnc54)[C@@H](OP(=O)(O)O)[C@@H]3O)[C@H](O)[C@@H]2O)C=CC1 | 7.61% [at 38 µM] | inactive | 0.746% [at 38 µM] | -8.82% [at 38 µM] | > 46 µM | > 46 | inactive | inactive | inactive | inactive |  | inactive | inactive | inactive | inactive |  | inactive |  |  |  |
| c1ccc(C(CCN2CC3CCC(CC3)C2)c2ccccc2)cc1 | 2.88% | inactive | -81.8% (active) | 0.0517% | > 46 µM | > 9.22 | inactive | inactive |  |  |  |  |  |  |  |  |  | 0.794 µM (active) |  |  |
| CCNC(=O)[C@@H]1O[C@@H](n2cnc3c(NCc4ccccc4)ncnc32)[C@@H](O)[C@H]1O | -7.35% [at 38 µM] | inactive | 17% [at 38 µM] | -20.4% [at 38 µM] | > 46 µM | > 46 | inactive | inactive |  |  |  |  |  |  |  |  |  | inactive | inactive |  |
| COc1ccc(OC)c(-c2cc(C(=O)O)c3cc4ccccc4cc3n2)c1 | 4.44% |  | 15.6% | 4.07% | > 46 µM | > 9.22 | inactive | inactive |  |  |  |  |  |  |  |  |  | 3.98 µM (active) |  | -21.4% [at 2.29 µM] |
